Out of some 5,500 compounds screened, about 2,000 (36%) were called active. Roughly 18% stayed inconclusive and do not appear here. Cut-off read from the data, not from the text of the source: active = normalized growth mostly below about 0.91 (no sharp cut-off); inconclusive = no clear call, values can overlap the other calls; inactive = mostly above about 0.92. The list shows a part of the results.
Test: chemical genetic growth profiling, strain panel (AID 1159580);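 note: tested at 20 µM; growth read once vehicle control cultures reached saturation at 30 °C; 1 = growth at the plate median or of vehicle wells; lower values mean less growth of the strain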
Details: growth OD

Measured: normalized growth

COc1cc2c3cc1Oc1cc(ccc1O)C[C@@H]1c4c(cc(OC)c(O)c4Oc4ccc(cc4)C[C@@H]3N(C)CC2)CC[N+]1(C)C
inactive: S. cerevisiae deletion strains, locus YKL009W, strain mrt4, stronger effect = lower value 1.04 | S. cerevisiae deletion strains, locus YKL068W, stronger effect = lower value 0.997 | S. cerevisiae deletion strains, locus YKL085W, strain MDH1 (second series), stronger effect = lower value 0.988 | S. cerevisiae deletion strains, locus YKL085W, strain MDH1, stronger effect = lower value 0.988 | S. cerevisiae deletion strains, locus YKL160W, strain elf1, stronger effect = lower value 1.04 | S. cerevisiae deletion strains, locus YKL190W, strain CNB1, stronger effect = lower value 1.01 | S. cerevisiae deletion strains, locus YKR001C, strain vps1, stronger effect = lower value 1.01 | S. cerevisiae deletion strains, locus YKR026C, strain gcn3, stronger effect = lower value 1 | S. cerevisiae deletion strains, locus YKR091W, strain srl3, stronger effect = lower value 0.999 | S. cerevisiae deletion strains, locus YLL001W, strain dnm1, stronger effect = lower value 1.04 | S. cerevisiae deletion strains, locus YLL026W, stronger effect = lower value 1.01 | S. cerevisiae deletion strains, locus YLL041C, strain sdh2, stronger effect = lower value 1 | S. cerevisiae deletion strains, locus YLR027C, strain aat2, stronger effect = lower value 1.02 | S. cerevisiae deletion strains, locus YLR039C, strain RIC1, stronger effect = lower value 1.09 | S. cerevisiae deletion strains, locus YLR058C, strain SHM2, stronger effect = lower value 1.01 | S. cerevisiae deletion strains, locus YLR102C, strain apc9, stronger effect = lower value 1 | S. cerevisiae deletion strains, locus YLR113W, strain HOG1, stronger effect = lower value 0.996 | S. cerevisiae deletion strains, locus YLR221C, strain rsa3, stronger effect = lower value 0.966 | S. cerevisiae deletion strains, locus YLR258W, strain gsy2, stronger effect = lower value 0.988 | S. cerevisiae deletion strains, locus YLR262C, strain YPT6 (second series), stronger effect = lower value 1.04 | S. cerevisiae deletion strains, locus YLR262C, strain YPT6, stronger effect = lower value 1.06 | S. cerevisiae deletion strains, locus YLR268W, strain sec22, stronger effect = lower value 1.04 | S. cerevisiae deletion strains, locus YLR320W, strain mms22, stronger effect = lower value 0.967 | S. cerevisiae deletion strains, locus YLR330W, strain CHS5, stronger effect = lower value 1.01 | S. cerevisiae deletion strains, locus YLR342W, strain FKS1 (second series), stronger effect = lower value 0.999 | S. cerevisiae deletion strains, locus YLR342W, strain FKS1, stronger effect = lower value 1.02 | S. cerevisiae deletion strains, locus YLR357W, strain rsc2, stronger effect = lower value 0.958 | S. cerevisiae deletion strains, locus YLR370C, strain arc18, stronger effect = lower value 1.01 | S. cerevisiae deletion strains, locus YLR371W, strain rom2, stronger effect = lower value 1.01 | S. cerevisiae deletion strains, locus YLR384C, strain iki3, stronger effect = lower value 1 | S. cerevisiae deletion strains, locus YLR418C, strain cdc73, stronger effect = lower value 0.986 | S. cerevisiae deletion strains, locus YML016C, strain PPZ1, stronger effect = lower value 1.01 | S. cerevisiae deletion strains, locus YML032C, strain rad52, stronger effect = lower value 0.981 | S. cerevisiae deletion strains, locus YML120C, strain ndi1, stronger effect = lower value 1.03 | S. cerevisiae deletion strains, locus YML124C, strain tub3, stronger effect = lower value 0.999 | S. cerevisiae deletion strains, locus YMR058W, strain fet3, stronger effect = lower value 1 | S. cerevisiae deletion strains, locus YMR078C, strain ctf18, stronger effect = lower value 1.01 | S. cerevisiae deletion strains, locus YMR125W, strain sto1, stronger effect = lower value 0.993 | S. cerevisiae deletion strains, locus YMR129W, stronger effect = lower value 0.98 | S. cerevisiae deletion strains, locus YMR205C, strain PFK2, stronger effect = lower value 1.03 | S. cerevisiae deletion strains, locus YMR223W, strain ubp8, stronger effect = lower value 0.994 | S. cerevisiae deletion strains, locus YMR231W, strain pep5, stronger effect = lower value 0.993 | S. cerevisiae deletion strains, locus YMR307W, strain GAS1, stronger effect = lower value 1.06 | S. cerevisiae deletion strains, locus YNL067W, strain RPL9B, stronger effect = lower value 1.04 | S. cerevisiae deletion strains, locus YNL071W, strain lat1, stronger effect = lower value 0.969 | S. cerevisiae deletion strains, locus YNL128W, strain TEP1, stronger effect = lower value 1.02 | S. cerevisiae deletion strains, locus YNL183C, strain NPR1, stronger effect = lower value 0.948 | S. cerevisiae deletion strains, locus YNL209W, strain ssb2, stronger effect = lower value 0.982 | S. cerevisiae deletion strains, locus YNL233W, strain BNI4, stronger effect = lower value 1.03 | S. cerevisiae deletion strains, locus YNL248C, strain rpa49, stronger effect = lower value 0.926 | S. cerevisiae deletion strains, locus YNL250W, strain rad50, stronger effect = lower value 1.01 | S. cerevisiae deletion strains, locus YNL271C, strain bni1, stronger effect = lower value 1.01 | S. cerevisiae deletion strains, locus YNL298W, strain CLA4, stronger effect = lower value 1 | S. cerevisiae deletion strains, locus YNL307C, strain MCK1, stronger effect = lower value 1.01 | S. cerevisiae deletion strains, locus YNL322C, strain KRE1 (second series), stronger effect = lower value 0.984 | S. cerevisiae deletion strains, locus YNL322C, strain KRE1, stronger effect = lower value 0.999 | S. cerevisiae deletion strains, locus YNR049C, strain mso1, stronger effect = lower value 0.99 | S. cerevisiae deletion strains, locus YNR052C, strain pop2, stronger effect = lower value 1.01 | S. cerevisiae deletion strains, locus YOL006C, strain TOP1, stronger effect = lower value 1.1 | S. cerevisiae deletion strains, locus YOL012C, strain htz1 0.91 | S. cerevisiae deletion strains, locus YOL147C, strain pex11, stronger effect = lower value 0.995 | S. cerevisiae deletion strains, locus YOR001W, strain rrp6, stronger effect = lower value 1.02 | S. cerevisiae deletion strains, locus YOR061W, strain CKA2, stronger effect = lower value 1.01 | S. cerevisiae deletion strains, locus YOR069W, strain VPS5, stronger effect = lower value 1.01 | S. cerevisiae deletion strains, locus YOR070C, strain gyp1, stronger effect = lower value 0.993 | S. cerevisiae deletion strains, locus YOR080W, strain dia2, stronger effect = lower value 1.01 | S. cerevisiae deletion strains, locus YOR083W, strain WHI5, stronger effect = lower value 1.01 | S. cerevisiae deletion strains, locus YOR106W, strain vam3, stronger effect = lower value 1.03 | S. cerevisiae deletion strains, locus YOR136W, strain idh2, stronger effect = lower value 1 | S. cerevisiae deletion strains, locus YOR144C, strain elg1, stronger effect = lower value 0.993 | S. cerevisiae deletion strains, locus YOR184W, strain ser1, stronger effect = lower value 1.01 | S. cerevisiae deletion strains, locus YOR231W, strain MKK1, stronger effect = lower value 0.996 | S. cerevisiae deletion strains, locus YOR265W, strain rbl2, stronger effect = lower value 0.999 | S. cerevisiae deletion strains, locus YOR270C, strain vph1, stronger effect = lower value 0.985 | S. cerevisiae deletion strains, locus YOR290C, strain snf2, stronger effect = lower value 0.946 | S. cerevisiae deletion strains, locus YOR316C, strain cot1, stronger effect = lower value 1 | S. cerevisiae deletion strains, locus YPL051W, strain arl3, stronger effect = lower value 1.01 | S. cerevisiae deletion strains, locus YPL055C, strain LGE1, stronger effect = lower value 1.04 | S. cerevisiae deletion strains, locus YPL078C, strain atp4, stronger effect = lower value 1.04 | S. cerevisiae deletion strains, locus YPL106C, strain sse1, stronger effect = lower value 0.937 | S. cerevisiae deletion strains, locus YPL240C, strain hsp82, stronger effect = lower value 1 | S. cerevisiae deletion strains, locus YPL256C, strain CLN2, stronger effect = lower value 0.99 | S. cerevisiae deletion strains, locus YPR119W, strain clb2, stronger effect = lower value 1 | S. cerevisiae deletion strains, locus YPR141C, strain kar3, stronger effect = lower value 1.01 | S. cerevisiae deletion strains, locus YPR163C, strain tif3, stronger effect = lower value 0.992 | S. cerevisiae deletion strains, locus YPR167C, strain met16, stronger effect = lower value 0.999 | S. cerevisiae deletion strains, strain wtn01, stronger effect = lower value 1.01 | S. cerevisiae strains, strain wild type, stronger effect = lower value 1.01
